Laboratory results from PubChem BioAssay (NCATS).
Results filed as inconclusive are left out. A number with no mark means an inactive call. Active and inactive are the calls of the source. Calls follow the shape of the dose curve; as a rule, active = well fitted inhibition curve with a large enough effect; inconclusive = small, poorly fitted or top-dose-only effect; inactive = flat fitted curve, though single readings scatter.

Tested on: CRL-7250
Test: Cytotoxic Profiling of Annotated Libraries Using Quantitative High-Throughput Screening (AID 1296008); also: nearly all actives have a fitted effect of over 60% in size
Settings: Five cell lines viability, CellTiter-Glo ATP luminescence, 48-72 h; max response: stronger effect = lower value
Procedure, shortened: (§1)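 Cytotoxicity was measured as CellTiter-Glo ATP luminescence, read after 10 min at room temperature. Compound treatment of the cells lasted 48 or 72 hr at 37 degrees Celsius in a qHTS format.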
% is scaled to controls: 0 for no effect and ±100 for the full control effect; potency is read from the fitted curve at half-maximal effect.

Compound | max response [%] | Potency
Cn1c(NC[C@@H](N)Cc2ccccc2)nc(-c2ccncc2)c(-c2ccc3ccccc3c2)c1=O | -1.38 | –
CC1(C)CC[C@]2(C(=O)OC3OC(CO)C(O)C(O)C3O)CC[C@]3(C)C(=CCC4[C@@]5(C)CC[C@H](OC6OC(C(=O)O)C(O)C(O)C6O)C(CO)(CO)C5CC[C@]43C)[C@@H]2C1 (stereo partly drawn) | – | 2.46 µM (active)
CCOC(=O)c1cnn(-c2ccc(NC(=O)C(Cl)=C(Cl)Cl)cc2)c1C(F)(F)F | – | 20.6 µM (active)
CC(=O)N1c2ccc(-c3ccc(C(=O)O)cc3)cc2C(Nc2ccc(Cl)cc2)CC1C (stereo not drawn) | – | 1.03 µM (active)
COc1ccc(C(=O)N(CCC(C)C)Cc2nc(C)c(C)n2Cc2ccccc2C)c(OC)c1 | -0.877 | –
CN(C)C(=O)c1cc2cnc(Nc3ccc(N4CCNCC4)cn3)nc2n1C1CCCC1 | 3.25 | –
CC1OC2OC3C(OCC(O)C3O)OC(=O)C34CCC(C)(C)CC3C3=CCC5C6(C)CC(O)C(OC7OC(CO)C(O)C(O)C7OC7OCC(OC(=O)CC(C)(O)CC(=O)OC1C(OC1OCC(O)C(O)C1O)C2O)C(O)C7O)C(C)(CO)C6CCC5(C)C3(C)CC4O (stereo not drawn) | – | 7.96 µM (active)
Cc1ccc2c(Nc3ccc(Cl)cc3)nccc2c1Nc1ncccc1-c1ncnc2nc[nH]c12 | – | 14.6 µM (active)
COc1ccccc1-c1cc(Nc2cccc(CS(N)(=O)=O)c2)ncn1 | – | 16.4 µM (active)
CCN(CC)c1ccc(C(=C2C=CC(=[N+](CC)CC)C=C2)c2cc(S(=O)(=O)O)ccc2S(=O)(=O)[O-])cc1 | – | 5.31 µM (active)
Cc1[nH]c(/C=C2\C(=O)Nc3ccc(F)cc32)c(C)c1C(=O)NC[C@H](O)CN1CCOCC1 | – | 6.51 µM (active)

Tested on: HaCat
Test: as above
Settings: Five cell lines viability, CellTiter-Glo ATP luminescence, 48-72 h; max response: stronger effect = lower value
Procedure, shortened: as §1

Compound | max response [%] | outcome | Potency
COc1cc([C@@H](CC(=O)O)c2ccc(C)c(CN3C[C@@H](C)Oc4ccccc4S3(=O)=O)c2)cc2nnn(C)c12 | -8.19 | – | –
O=[N+]([O-])c1ccc(-[n+]2nc(-c3ccccc3)nn2-c2ccc(I)cc2)cc1 | -29.5 | – | –
COc1ccccc1NC(=O)Nc1ccc2ccccc2c1 | -10 | – | –
C=C(C)C(=O)OC1[C@@H]2C(=C)C(=O)O[C@@H]2C[C@@H](C)[C@@H]2C=CC(=O)[C@@]12C (stereo partly drawn) | – | inactive | –
COc1cc2ncnc(Nc3ccc(Oc4ccccc4)cc3)c2cc1OC | – | – | 7.31 µM (active)
CCC(C)n1cc(C)c2c(C(=O)NCc3c(C)cc(C)[nH]c3=O)cc(-c3ccc(N4CCNCC4)nc3)cc21 (stereo not drawn) | – | inactive | –
CC(C)[C@@H](C)/C=C/[C@@H](C)[C@H]1CC[C@H]2C3=CC=C4C[C@@H](O)CC[C@]4(C)C3=CC[C@]12C | – | inactive | –
Nc1ncnc2c1ncn2[C@@H]1O[C@H](CO)C[C@H]1O | -125 | – | –
O=C(Nc1ccc(F)cc1)N1CCc2ccccc2C1c1ccc(C(F)(F)F)cc1 (stereo not drawn) | – | – | 14.6 µM (active)
C[C@@H]1COCCN1c1cc(C2(S(C)(=N)=O)CC2)nc(-c2ccnc3[nH]ccc23)n1 (stereo partly drawn) | – | – | 16.6 µM (active)
Cc1ccc(C(=O)N2CCN(c3ccc([N+](=O)[O-])cc3)CC2)cc1Cl | -12.6 | – | –
C=C1/C(=C/C=C2\CCC[C@]3(C)[C@@H]([C@H](C)/C=C/C(=O)C4CC4)CC[C@@H]23)C[C@@H](O)C[C@@H]1O | – | inactive | –
CC(C)(C)c1ccc(-c2nc3ccccc3[nH]2)cc1 | -8.47 | – | –
COc1cc(O)c(C(=O)CCc2ccc(O)cc2)c(O[C@@H]2O[C@H](CO)[C@@H](O)[C@H](O)[C@H]2O)c1 | – | inactive | –
CCN1CCN(Cc2ccc(-c3cc4c(NC(C)c5ccccc5)ncnc4[nH]3)cc2)CC1 (stereo not drawn) | – | – | 2.91 µM (active)
CN1CCN(C(=O)c2ccc(Nc3nccc(-c4cccs4)n3)cc2Cl)CC1 | -21.8 | – | –
Cc1ccc(C2(COC(=O)C(C)C)CO2)c(OC(=O)C(C)C)c1 (stereo not drawn) | – | inactive | –
CC1(C)CC23[C@@H]4CC(=O)[C@@H]2COC(=O)[C@@H]3CC[C@H]41 | -1.08 | – | –
COc1cc2ncnc(Oc3cccc(NC(=O)Nc4cc(C(C)(C)C(F)(F)F)on4)c3)c2cc1OC | – | – | 5.17 µM (active)
O=C(NNc1ccccc1)c1ccncc1 | -7.12 | – | –
CN(CCCNC(=O)c1ccc2nc3c(c(Cl)c2c1)CCCC3)Cc1ccccc1 | 1.7 | – | –
C=CC(=O)Nc1cc(Nc2nccc(-c3cn(C)c4ccccc34)n2)c(OC)cc1N(C)CCN(C)C | – | – | 1.03 µM (active)
